Only some compounds are listed: those with a hit (about 1.9% of all), similar ones and a draw of the others.
Ba/F3 V617F tox: reduce viability of Ba/F3 cells dependent on JAK2V617F; Ba/F3 EpoR-JAK2V617F viability, ATP luminescence; inhibition, % at 5.6 µM; 220,000 tested, 1.1% active;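 active = inhibition above the campaign mean plus 3 SD over all tested compounds, cut at about 24% in these data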;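 note: cytokine-independent growth of Ba/F3 cells driven by EpoR plus mutant JAK2; 0% = DMSO-treated cells and 100% = JAK inhibitor I control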
IEC-6 tox-1: kills IEC-6 intestinal cells in KLF5 counter-screen; AID 1825; inhibition, % at 5 µM; 290,000 tested, 0.78% active; IEC-6 cytotoxicity, luminescence viability;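 note: 0% = plate median of test compound wells and 100% = cytotoxic reference compound wells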
APP transl inh: APP translation inhibition. SH-SY5Y APP 5'UTR-luciferase reporter, luminescence. 190,000 tested, 0.82% active. inhibition, % at 2 µM;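 active = inhibition above a set limit, derived from the sample mean plus 3 SD, cut at about 45% in these data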
KLF5 inh: suppresses KLF5 promoter-driven expression; DLD-1 KLF5 promoter-luciferase reporter, luminescence; inhibition, % at 5 µM; 290,000 tested, 0.23% active; AID 1700;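 active = inhibition above a per-plate limit of that plate's mean compound inhibition plus 3 SD, cut at about 60% in these data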;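 note: 0% = DMSO wells and 100% = LY294002 at 200 µM; higher means less KLF5 promoter-driven luciferase light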
BaF3 parental: counter-screen for JAK2V617F inhibitors: parental Ba/F3 viability inhibitors; CellTiter-Glo ATP luminescence; inhibition, % at 5.6 µM; 220,000 tested, 1.1% active;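 active = inhibition above a per-campaign cutoff, the mean inhibition of all tested compounds plus 3 SD, cut at about 27% in these data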;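 note: 0% = DMSO wells and 100% = JAK Inhibitor I control wells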
KLF5 confirm: confirmation of KLF5 inhibitors | shares compounds with KLF5 inh | DLD-1 KLF5 promoter firefly luciferase reporter, luminescence | inhibition, % at 4 µM | 610 tested, 79% active;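 active = inhibition above a set limit taken from the earlier primary screen, cut at about 63% in these data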;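 note: 0% = DMSO wells and 100% = LY294002 at 200 µM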
IEC-6 tox-2: kills rat IEC-6 cells in KLF5 counter-screen; shares compounds with KLF5 inh; IEC-6 rat intestinal cells, viability luminescence; inhibition, % at 4 µM; 610 tested, 56% active; AID 1905; in the data active = inhibition above about 23%;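 note: cells exposed to compounds for 48 hours before viability read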
IEC-6 tox confirm: IEC-6 cytotoxicity, confirmation assay; shares compounds with IEC-6 tox-1; IEC-6 rat intestinal epithelial viability, luminescence; inhibition, % at 5 µM; 1,900 tested, 63% active; AID 1907;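 note: 0% = vehicle and 100% = reference cytotoxic drug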
Active calls of the source: *; / = no result shown. Cut-off read from the data, not from the text of the source, unless noted: active = inhibition above about 22%; inactive = the rest.

SMILES | Ba/F3 V617F tox | IEC-6 tox-1 | APP transl inh | KLF5 inh | BaF3 parental | KLF5 confirm | IEC-6 tox-2 | IEC-6 tox confirm
Cn1c(-c2ccccc2)c(/C=N/NC(=O)c2cccnc2)c2ccccc21 | 0 | 9 | -4 | -45 | 6 | / | / | /
CC(=O)NCc1ccc(C(=O)O)cc1 | -2 | -3 | / | -17 | 2 | / | / | /
O=C(NCCc1ccc(Cl)cc1)c1ccc2[nH]c(=O)c(=O)[nH]c2c1 | / | -4 | / | 0 | / | / | / | /
O=C(Nc1ncc([N+](=O)[O-])s1)c1ccc2c(c1)OCO2 | / | 12 | / | 76* | / | 55 | 36* | /
Cc1ccccc1OCc1nc2ccccc2c(=O)n1/N=C/c1c[nH]c2ccccc12 | -1 | -3 | -6 | -25 | 7 | / | / | /
COc1ccc(-c2nsc3c(N4CCCCC4C)ncnc23)cc1 (stereo unspecified) | -1 | -2 | 34 | 76* | 6 | 92* | 3 | /
CCCSc1ccc2nc(NC(=O)OC)[nH]c2c1 | 78* | 80* | 92* | 76* | 76* | 48 | 61* | 56*
COC(=O)c1ccc(Oc2cc(C)nc(-n3nc(C)cc3C)n2)cc1 | 74* | 23* | 94* | 82* | 66* | 81* | 20 | 45*
Cc1cc2nc(-c3ccc[nH]c3=O)[nH]c2cc1C | / | 40* | / | 83* | / | 61 | 16 | 33*
Cc1ccc(C)c(NC(=O)C(C)N2C(=O)c3ccccc3C2=O)c1 (stereo unspecified) | / | 2 | / | -3 | / | / | / | /
O=C(/C=C/c1ccccc1)Nc1cccc(C(=O)O)c1 | -2 | 4 | 64* | 102* | 10 | 101* | 1 | /
COc1ccc(C(=O)c2cc([N+](=O)[O-])ccc2N2CCOCC2)cc1 | 92* | 85* | 93* | 77* | 94* | 83* | 66* | 64*
O=C(N/N=C/c1cc(Br)ccc1O)c1ccncc1 | 6 | 22* | / | 84* | 4 | 89* | 11 | 29*
COc1ccc(NC(=O)/C(Cl)=C(/Cl)S(=O)Cc2ccccc2)cn1 (stereo unspecified) | 99* | 100* | / | 96* | 102* | 107* | 73* | 90*
O=C(Nc1ccc(Br)cn1)c1ccc(Cl)s1 | / | 10 | / | -223 | / | / | / | /
Cc1ccsc1/C=N/Nc1ccc(C(=O)O)cc1 | / | 9 | / | 63* | / | 44 | -5 | /
Cc1nc(N2CCN(Cc3ccccc3)CC2)nc2c1CCC2 | 4 | 0 | 8 | 6 | 13 | / | / | /
C/C=C/COC(=O)c1[nH]c2c(c1C)C(=O)CC(c1ccco1)C2 (stereo unspecified) | 78* | 83* | 95* | 83* | 78* | 89* | 57* | /
Cc1cccc(C(=O)N2CCNC(=O)C2CC(=O)Nc2cccc(Cl)c2)c1 (stereo unspecified) | / | 5 | / | -41 | / | / | / | /
CN(Cc1ccccc1)C(=O)CCC1CCN(S(C)(=O)=O)CC1 | / | -4 | / | -12 | / | / | / | /
CCOC(=O)c1[nH]c2c(c1C)C(=O)CC(c1ccco1)C2 (stereo unspecified) | 87* | 89* | 96* | 83* | 88* | 90* | 66* | 63*
CCOc1ccc(Nc2cc(C)nc(-n3nc(C)cc3C)n2)cc1 | 77* | 84* | 96* | 81* | 81* | 81* | 56* | 52*
CCN1C(=O)C(O)(C2COC(C)(C)CC2=O)c2ccccc21 (stereo unspecified) | 1 | 5 | -2 | 10 | 1 | / | / | /
COc1ccc(OC)c(-c2cc(C(=O)N/N=C(\C)c3cccnc3)c3ccccc3n2)c1 | / | 8 | / | 0 | / | / | / | /
Cc1cc(NCc2ccccn2)n2nc(C)c(-c3ccccc3)c2n1 | 9 | 81* | / | 67* | 9 | 55 | 9 | 18
SMILES | Ba/F3 V617F tox | IEC-6 tox-1 | APP transl inh | KLF5 inh | BaF3 parental | KLF5 confirm | IEC-6 tox-2 | IEC-6 tox confirm
COc1ccc(NC(=O)C(NC(=O)c2ccccc2)C(C)C)cc1 (stereo unspecified) | -1 | -5 | 13 | -18 | 7 | / | / | /
O=C(O)c1ccc(N/N=C/c2ccc3nccnc3c2)cc1 | 5 | 3 | / | 98* | 2 | 103* | 2 | /
CCOc1ccc(C(=O)c2cc([N+](=O)[O-])ccc2N2CCOCC2)cc1 | 97* | 92* | 94* | 89* | 96* | 95* | 86* | 82*
CCc1ccc(NC(=O)Cn2nnc(C(=O)NCc3ccco3)c2N)cc1 | / | -12 | / | -22 | / | / | / | /
CCCc1nnc(NC(=O)c2nc(S(=O)(=O)Cc3cccc(C)c3)ncc2Cl)s1 | / | 7 | / | 4 | / | / | / | /
Cc1ccc(S(=O)(=O)Nc2cc(Cl)c(O)c3ncccc23)cc1 | / | 6 | / | 68* | / | 79* | 7 | /
COc1ccc(CN2C(=O)c3cccnc3C2=O)cc1S(=O)(=O)N(C)c1cccc(C)c1 | / | -1 | / | -15 | / | / | / | /
CCCC(=O)NC(c1ccccc1OC)c1ccc2cccnc2c1O (stereo unspecified) | 102* | 101* | 75* | 91* | 101* | 97* | 47* | /
CN1/C(=C\C(=O)C[n+]2cccc(C(N)=O)c2)C(C)(C)c2ccccc21 | -2 | -6 | -12 | -4 | 0 | / | / | /
COc1ccccc1N1CCN(Cc2cc(Br)c(O)c3ncccc23)CC1 | 98* | 1 | 21 | 93* | 86* | 65* | -2 | /
O=C(N/N=C/c1cccs1)c1cc(C2CC2)nc2ccccc12 | 2 | 5 | 15 | 22 | 8 | / | / | /
CCOCCCNc1ncnc2c1[nH]c1ccccc12 | 3 | 10 | -7 | -10 | 22 | / | / | /
CC(OC(=O)CCc1ccccc1)C(=O)Nc1ncc(Cl)cc1Cl (stereo unspecified) | / | 2 | / | -5 | / | / | / | /
COc1ccc(-n2ncc3c(N4CCCCC4)ncnc32)cc1 | 1 | 2 | -39 | 65* | 3 | 88* | -6 | /
CC(=O)Nc1sc2c(c1-c1nc3ccccc3s1)CCN(C(C)C)C2 | 95* | 99* | 70* | 62* | 73* | 62* | 23* | 29*
COc1ccccc1N1CCN(c2nc(C)nc3c2oc2ccccc23)CC1 | 65* | 80* | 93* | 67* | 71* | 79* | 64* | /
COc1ccc2[nH]c(C(=O)N/N=C/c3ccc(OC)c(O)c3)cc2c1 | / | 30* | / | 65* | / | 69* | 2 | 10
CCNc1nnc(CCn2nc(C)c(Br)c2C)s1 | 1 | 4 | 19 | -9 | -1 | / | / | /
CC(C)(C)c1ccc(C(=O)NN=C2CCCC2)cc1 | / | 3 | / | -20 | / | / | / | /

Bioassay records: PubChem BioAssay, several laboratories
